Source: PubChem (National Center for Advancing Translational Sciences (NCATS))
HCV inh: HCV inhibition. Huh7.5.1 HCVcc-Cre infection, luciferase reporter, 44 h. Potency, µM (top dose mostly 41.8 µM), actives largely listed as inhibitors. 340,000 tested, 3.4% active
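Antiviral activity was scored by luciferase reporter output from cells infected with HCVcc-Cre (~0.5 moi) in presence of compound, 44 h infection period, cells seeded 1,000/well 4 h prior.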
HCMV inh: blocks human cytomegalovirus replication; HFF cells, HCMV-luciferase reporter, 72 h; hits give low values; activity change, negative = inhibition, % at 57.5 µM; 410,000 tested, 4.5% active; AID 1259415; in the data active = activity change below about -60%; inconclusive = no clear call, values can overlap the other calls; inactive = above about -39%
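Two compound doses tested in HFFs infected with HCMV-luciferase, MOI 1 PFU/cell, 72 h at 37C. Lysate luminescence read with OneGlo; data normalized against buffer-only and 10uM Salinomycin inhibitor controls.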
Pf growth 48h: P. falciparum growth inhibition at 48 hours (one generation); 310,000 tested, 5.9% active; P. falciparum luciferase growth in erythrocytes, 48 h; AID 504832; Potency, µM (top dose mostly 28.7 µM), hits mostly inhibitors
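Parasite viability was followed by luminescence of a genomically integrated firefly luciferase. Cultures held 0.1% parasitemia at 2% hematocrit (final), incubated under 5% CO2 at 37 C.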
Shiga inhibitor: inhibitors of Shiga toxin in Vero cells; 290,000 tested, 9.2% active; inhibition, % at 38.7 µM; Vero cells, Shiga toxin protein synthesis inhibition reporter; AID 2315; in the data active = inhibition mostly above about 28%, no sharp cut-off; inactive = mostly below about 43%
Pf growth 96h: inhibits malaria parasite growth, 96 h | AID 504834 | Potency, µM (series often up to 28.7 µM), usual class: inhibitors | P. falciparum luciferase reporter growth, 96 h | 320,000 tested, 6.9% active
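Readout is luminescence from an integrated firefly luciferase in P. falciparum. Red cells, 2% hematocrit and 0.05% parasitemia final, were cultured with compound through two parasite generations (96 hours) at 37 C, 5% CO2.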
CHX counter: counter-screen hit for Shiga toxin inhibitors, cycloheximide; cell reporter, cycloheximide protein synthesis inhibition counterscreen; max response, %; 300,000 tested, 12% active; in the data active = max response mostly above about 13%, no sharp cut-off; inactive = mostly below about 14%; note: read at 38.3 µM for the half of the compounds with a filed dose
A number is an active result; [ ] = another dose, or the depositor's remark. The list is not random: actives were taken first. Their share in the collection is about 21%. Unless noted, calls come from the whole dose curve; as a rule, active = well fitted inhibition curve with a large enough effect; inconclusive = small, poorly fitted or top-dose-only effect, or another doubt; inactive = no such curve, though single readings can be large or run the other way.

Results for COc1ccc(S(=O)(=O)N2CCC3(CC2)CC(=O)c2ccccc2O3)cc1C ?
HCV inh: inactive; HCMV inh: inactive; Pf growth 48h: inactive; Pf growth 96h: inactive

Results for CCCCn1c(=O)[nH]c2nc3cc(N)ccc3nc2c1=O ?
HCV inh: inactive; HCMV inh: inactive; Pf growth 48h: inactive; Shiga inhibitor: 81.0; Pf growth 96h: inconclusive; CHX counter: 79.9

Results for NS(=O)(=O)c1ccc(CCNC(=O)/C=C/c2cccc([N+](=O)[O-])c2)cc1 ?
HCV inh: inactive; HCMV inh: inconclusive; Pf growth 48h: inactive; Shiga inhibitor: inactive; Pf growth 96h: inactive; CHX counter: inactive

Results for CCOC(=O)CN(C)C(=O)CCc1nnc(-c2ccsc2)o1 ?
HCV inh: inactive; HCMV inh: inactive; Pf growth 48h: inactive; Shiga inhibitor: inactive; Pf growth 96h: inconclusive; CHX counter: inactive

How did CC(C)NC(=O)C1Cc2c(-c3ccccc3Oc3ccccc3)ccnc2O1 (stereo unspecified) do in these assays?
HCMV inh: inactive

Results for COc1cccc(CN2C(=O)COCc3cc(-c4cccc(CO)c4)ccc32)c1 ?
HCMV inh: inactive

How did N#C/C(=C\c1c(N(Cc2ccccc2)Cc2ccccc2)nc2ccccn2c1=O)C(N)=O do in these assays?
HCV inh: inactive; HCMV inh: inactive; Pf growth 48h: 4.7µM; Shiga inhibitor: inactive; Pf growth 96h: inconclusive; CHX counter: inactive

What do the screens show for `CCOC(=O)N/N=C(\C)c1ccc(Br)cc1`?
HCV inh: inactive; HCMV inh: inactive; Shiga inhibitor: inactive; Pf growth 96h: 12µM; CHX counter: 31

Results for C/C(=N\NC(=O)c1cccc(O)c1)c1cccc(NC(=O)c2ccc(F)cc2)c1 ?
HCV inh: inconclusive; HCMV inh: inactive; Pf growth 48h: inactive; Shiga inhibitor: 68.3; Pf growth 96h: inactive; CHX counter: 40.9

How did O=C(NCCC1=CCCCC1)Nc1ccc2nsnc2c1 do in these assays?
HCV inh: inconclusive; HCMV inh: inactive; Pf growth 48h: inactive; Shiga inhibitor: inactive; Pf growth 96h: inactive; CHX counter: inactive

Results for COc1ccc(OC)c(NS(=O)(=O)c2c(C(=O)N3CCCCCC3)c(C)n(C)c2C)c1 ?
HCV inh: inactive; HCMV inh: inconclusive; Pf growth 48h: inactive; Shiga inhibitor: inactive; Pf growth 96h: inactive; CHX counter: inactive

What do the screens show for `O=C1Nc2cc(C(=O)NCCCN3CCOCC3)ccc2S/C1=C/c1cccc(Cl)c1`?
HCV inh: inconclusive; HCMV inh: inactive; Pf growth 48h: inconclusive; Shiga inhibitor: inactive; Pf growth 96h: inactive; CHX counter: inactive

What do the screens show for `O=C1NC(=O)[C@]2(Cc3ccccc3N3CCN(c4ccccc4)CC32)C(=O)N1c1ccccc1` (stereo partly specified)?
HCV inh: inactive; HCMV inh: inactive; Pf growth 48h: inconclusive; Shiga inhibitor: 76; Pf growth 96h: inactive; CHX counter: 25

Results for N=c1n(CCN2CCCCC2)c2ccccc2n1CC(O)c1cccc(Br)c1 (stereo unspecified) ?
HCV inh: 13µM; HCMV inh: inconclusive; Pf growth 48h: 0.59µM; Shiga inhibitor: inactive; Pf growth 96h: 0.74µM; CHX counter: inactive

What do the screens show for `O=C(CN1CCOCC1)Nc1nc(-c2ccc3c(c2)CCN3S(=O)(=O)c2ccccc2)cs1`?
HCV inh: 3.55µM; HCMV inh: -88.4; Pf growth 48h: 2.08µM; Shiga inhibitor: inactive; CHX counter: inactive

How did Cn1c(SCCSc2nnc(-c3ccccc3)n2C)nnc1-c1ccccc1 do in these assays?
Pf growth 48h: inactive; Shiga inhibitor: inactive; Pf growth 96h: inconclusive; CHX counter: inactive

Results for COC(=O)c1ccc(NC(=O)CSc2ccc(-c3ccccn3)nn2)cc1 ?
HCV inh: inactive; HCMV inh: inactive; Pf growth 48h: inactive; Shiga inhibitor: inactive; Pf growth 96h: inactive; CHX counter: inactive

How did CCOc1ccc2nc(NC(=O)CCn3cccc3)sc2c1 do in these assays?
HCV inh: inactive; HCMV inh: inactive; Shiga inhibitor: 85.6; Pf growth 96h: inconclusive; CHX counter: 29.5

What do the screens show for `COc1cc(C(=O)N[C@H](C(=O)OCC(=O)NC2CCCCCC2)C(C)C)cc(OC)c1OC`?
HCV inh: inactive; HCMV inh: inactive

What do the screens show for `O=C(O)c1cccc(Nc2ncnc3ccccc23)c1`?
HCV inh: inactive; HCMV inh: inactive; Pf growth 48h: inactive; Shiga inhibitor: inactive; Pf growth 96h: inconclusive; CHX counter: inactive

How did Cc1cccc(-c2nnc(NC(=O)c3ccc(N4C(=O)CCC4=O)cc3)s2)c1 do in these assays?
HCV inh: inactive[8.37 µM]; HCMV inh: inactive; Pf growth 48h: inconclusive; Shiga inhibitor: inactive; Pf growth 96h: 4.65µM; CHX counter: inactive

Results for CCCN(CC(=O)Nc1ccc(Cl)cc1Cl)C(=O)/C=C/c1ccco1 ?
HCV inh: inconclusive; HCMV inh: -66; Pf growth 48h: inactive; Shiga inhibitor: 174; Pf growth 96h: inactive; CHX counter: 77

What do the screens show for `COC(=O)c1cc(-c2ccc(Cl)cc2Cl)n[nH]1`?
HCV inh: inactive; HCMV inh: inactive; Pf growth 48h: inactive; Shiga inhibitor: 63; Pf growth 96h: inactive; CHX counter: 29

How did CCOc1cccc(/C=C/c2cc(C(=O)O)c3ccccc3n2)c1OC do in these assays?
HCV inh: inactive; HCMV inh: inactive; Pf growth 48h: inactive; Shiga inhibitor: inactive; Pf growth 96h: inactive; CHX counter: inactive

What do the screens show for `Cc1ccsc1C(=O)Nc1ccc(F)c([N+](=O)[O-])c1`?
HCV inh: inactive; HCMV inh: inactive; Pf growth 48h: inactive; Shiga inhibitor: 53; Pf growth 96h: inactive; CHX counter: 35

Results for Cc1cccc(NC(=O)Cn2c(/C=C/c3ccccc3)nc3ccccc32)c1 ?
HCV inh: inactive; HCMV inh: inactive; Pf growth 48h: inactive; Shiga inhibitor: 111.2; Pf growth 96h: inconclusive; CHX counter: 28.4

How did COc1cc([N+](=O)[O-])ccc1NC(=O)CCCOc1cccc(C)c1C do in these assays?
HCV inh: inconclusive; HCMV inh: inactive; Pf growth 48h: inactive; Shiga inhibitor: inactive; Pf growth 96h: 2.94µM; CHX counter: inactive

What do the screens show for `COc1ccc(CNCc2ccc(OC)c3ccccc23)cc1`?
HCV inh: inactive; HCMV inh: inconclusive; Pf growth 48h: inactive; Shiga inhibitor: inactive; Pf growth 96h: 2.3µM; CHX counter: inactive

What do the screens show for `Cc1cc(C)cc(N(CC(=O)Nc2ccc(Br)cc2)S(=O)(=O)c2c(C)[nH]c(=O)[nH]c2=O)c1`?
HCV inh: inactive; HCMV inh: inactive; Pf growth 48h: inactive; Shiga inhibitor: inactive; Pf growth 96h: inconclusive; CHX counter: inactive

How did COc1ccc(-c2nn(-c3ccccc3)cc2CNC(=O)c2cccc([N+](=O)[O-])c2)cc1 do in these assays?
HCV inh: inconclusive; HCMV inh: inactive; Pf growth 48h: inconclusive; Shiga inhibitor: inactive; Pf growth 96h: inconclusive; CHX counter: 15

Results for CC(C)CCNC(=O)C1CC(c2cccc([N+](=O)[O-])c2)=NO1 (stereo unspecified) ?
HCV inh: inactive; HCMV inh: inactive; Pf growth 48h: inactive; Shiga inhibitor: inactive; Pf growth 96h: inactive; CHX counter: inactive

Results for CCOC(=O)c1c(C)c(-c2ccccc2)n(CC(=O)Nc2cc(OC)cc(OC)c2)c1C ?
HCMV inh: inactive
